Our source for the AC50 and outcome values is PubChem BioAssay (EPA / NIEHS).

The structures appear in SMILES notation. Activity calls are given as the source filed them. The calls were made as follows: active = hit-call score of the fitted dose curve at least 0.9, where 1 is the maximum; inactive = score below 0.9.

Read-out in experiment [1]: Vascular cell adhesion molecule 1 (VCAM1), VCAM1 (gene 7412)
Put plainly: BSK_4H_VCAM1: BioMAP Diversity Plus: 4H Assay for Vascular cell adhesion molecule 1 (VCAM1) Biomarker Activity (AID 2283033).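 As to outcome: cell-surface VCAM-1 protein measured by ELISA.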 As to conditions: primary human endothelial cells (HUVEC); actives raise or lower the signal. In outline: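 Primary human umbilical vein endothelial cells were exposed to chemicals for 24 h, after which VCAM-1 was quantified by ELISA. Responses were fitted bidirectionally against DMSO as negative control and activity baseline.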

Read-out in experiment [2]: Interferon-gamma inducible Protein 10 (IP10), CXCL10 (gene 3627)
As to the kind of experiment: BSK_BE3C_IP10: BioMAP Diversity Plus: BE3C Assay for Interferon-gamma inducible Protein 10 (IP10) Biomarker Activity (AID 2283034). The following applies: primary human bronchial epithelial cells; actives raise or lower the signal. In outline:
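Human primary bronchial epithelial cells were exposed to chemicals for 24 hours, after which IP-10 levels were measured by ELISA. Data were fitted bidirectionally against DMSO, which served as the negative control and activity baseline.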

Read-out in experiment [3]: Monokine induced gamma interferon (MIG), CXCL9 (gene 4283)
As to the kind of experiment: BSK_BE3C_MIG: BioMAP Diversity Plus: BE3C Assay for Monokine induced gamma interferon (MIG) Biomarker Activity (AID 2283035). As to conditions: primary human bronchial epithelial cells; actives raise or lower the signal. In outline: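 ELISA read-out of MIG in human lung bronchial epithelial primary cultures, 24 h post-dosing. Bidirectional curve fit vs DMSO baseline.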

Read-out in experiment [4]: Transforming growth factor beta 1 (TGFb1), TGFB1 (gene 7040)
As to the kind of experiment: BSK_BE3C_TGFb1: BioMAP Diversity Plus: BE3C Assay for Transforming growth factor beta 1 (TGFb1) Biomarker Activity (AID 2283036). As to conditions: primary human bronchial epithelial cells; actives raise or lower the signal. In outline:
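Human primary bronchial epithelial cells (BE3C system) were dosed with chemical and TGF-b1 levels measured by ELISA at 24 h. Activity was fitted bidirectionally relative to DMSO negative control as baseline.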

Read-out in experiment [5]: Plasminogen activator inhibitor-1 (PAI1), SERPINE1 (gene 5054)
Put plainly: BSK_BE3C_PAI1: BioMAP Diversity Plus: BE3C Assay for Plasminogen activator inhibitor-1 (PAI1) Biomarker Activity (AID 2283037). As to conditions: primary human bronchial epithelial cells; actives raise or lower the signal. In outline: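 Human primary bronchial epithelial cells were exposed to chemical for 24 h, then PAI-1 was quantified by ELISA. Activity was fitted bidirectionally relative to the DMSO negative control baseline.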

Read-out in experiment [6]: urokinase plasminogen activator (uPA), PLAU (gene 5328)
Put plainly: BSK_BE3C_uPA: BioMAP Diversity Plus: BE3C Assay for urokinase plasminogen activator (uPA) Biomarker Activity (AID 2283038).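 As to outcome: uPA protein level quantified by ELISA in cell cultures; uPA read one day after compound addition.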 The following applies: primary human bronchial epithelial cells; actives raise or lower the signal. In outline: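 Bronchial epithelial cells (human, primary); chemical 24 h; uPA by ELISA; bidirectional fit vs DMSO. SRB (0.1%, after 10% TCA fixation, 560 nm) in parallel cultures for cytotoxicity.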

Read-out in experiment [7]: Urokinase-type plasminogen activator receptor (uPAR), PLAUR (gene 5329)
As to the kind of experiment: BSK_BE3C_uPAR: BioMAP Diversity Plus: BE3C Assay for Urokinase-type plasminogen activator receptor (uPAR) Biomarker Activity (AID 2283039).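 As to outcome: uPAR protein level measured by ELISA on the cells; cells exposed to compound for one day before measurement.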 As to conditions: primary human bronchial epithelial cells; actives raise or lower the signal. In outline:
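Primary human bronchial epithelial cells were dosed with chemical and harvested 24 h later; uPAR was quantified by ELISA. Activity was fitted bidirectionally against DMSO as negative control and baseline.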

Read-out in experiment [8]: Interleukin-6 (IL6), IL6 (gene 3569)
Put plainly: BSK_CASM3C_IL6: BioMAP Diversity Plus: CASM3C Assay for Interleukin-6 (IL6) Biomarker Activity for (AID 2283040). As to conditions: primary human coronary artery smooth muscle cells; actives raise or lower the signal.

Read-out in experiment [9]: Tissue plasminogen activator (tPA), PLAT (gene 5327)
Put plainly: BSK_BE3C_tPA: BioMAP Diversity Plus: BE3C Assay for Tissue plasminogen activator (tPA) Biomarker Activity (AID 2283041).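 As to outcome: tPA level quantified by ELISA one day after compound addition.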 As to conditions: primary human bronchial epithelial cells; actives raise or lower the signal. In outline: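 Human primary bronchial epithelial cells were dosed with chemical and tPA biomarker levels measured by ELISA 24 hours later. Activity was fitted bidirectionally against DMSO as negative control and baseline.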

Read-out in experiment [10]: Interleukin-8 (IL8), CXCL8 (gene 3576)
As to the kind of experiment: BSK_CASM3C_IL8: BioMAP Diversity Plus: CASM3C Assay for Interleukin-8 (IL8) Biomarker Activity (AID 2283042).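 Also: IL-8 protein level quantified by ELISA.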 As to conditions: primary human coronary artery smooth muscle cells; actives raise or lower the signal.

Read-out in experiment [11]: Human Leukocyte Antigen - DR isotype (HLADR), HLA-DRA (gene 3122)
As to the kind of experiment: BSK_CASM3C_HLADR: BioMAP Diversity Plus: CASM3C Assay for Human Leukocyte Antigen - DR isotype (HLADR) Biomarker Activity (AID 2283043).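 Also: cell-surface HLA-DR protein level quantified by ELISA.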 The following applies: primary human coronary artery smooth muscle cells; actives raise or lower the signal.

Read-out in experiment [12]: Macrophage colony-stimulating factor (MCSF), CSF1 (gene 1435)
As to the kind of experiment: BSK_CASM3C_MCSF: BioMAP Diversity Plus: CASM3C Assay for Macrophage colony-stimulating factor (MCSF) Biomarker Activity (AID 2283044).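 Also: M-CSF protein amount quantified by ELISA after 24 h exposure.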 As to conditions: primary human coronary artery smooth muscle cells; actives raise or lower the signal.

Read-out in experiment [13]: Low-density lipoprotein receptor (LDLR), LDLR (gene 3949)
As to the kind of experiment: BSK_CASM3C_LDLR: BioMAP Diversity Plus: CASM3C Assay for Low-density lipoprotein receptor (LDLR) Biomarker Activity (AID 2283045).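 Also: LDLR protein level on the cell surface quantified by ELISA.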 As to conditions: primary human coronary artery smooth muscle cells; actives raise or lower the signal.

Read-out in experiment [14]: Monocyte Chemoattractant Protein-1 (MCP1), CCL2 (gene 6347)
As to the kind of experiment: BSK_CASM3C_MCP1: BioMAP Diversity Plus: CASM3C Assay for Monocyte Chemoattractant Protein-1 (MCP1) Biomarker Activity (AID 2283046).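 Also: MCP-1 level quantified by ELISA 24 h after dosing.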 The following applies: primary human coronary artery smooth muscle cells; actives raise or lower the signal.

Experiment [15] is described as follows: BSK_CASM3C_Proliferation: Cell Proliferation Assessment in the BioMAP Diversity Plus: CASM3C Assay (AID 2283047).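 Also: sulforhodamine B total protein stain as relative cell number at 560 nm; sub-confluent cells exposed 48 h before staining; fitted both ways against DMSO so gain or loss of cell number.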 As to conditions: primary human coronary artery smooth muscle cells.
Read-out in experiment [16]: Monokine induced gamma interferon (MIG), CXCL9 (gene 4283)
Put plainly: BSK_CASM3C_MIG: BioMAP Diversity Plus: CASM3C Assay for Monokine induced gamma interferon (MIG) Biomarker Activity (AID 2283048).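 Also: MIG protein level measured by ELISA.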 The following applies: primary human coronary artery smooth muscle cells; actives raise or lower the signal.

Read-out in experiment [17]: serum amyloid A (SAA), SAA1 (gene 6288)
Put plainly: BSK_CASM3C_SAA: BioMAP Diversity Plus: CASM3C Assay for serum amyloid A (SAA) Biomarker Activity (AID 2283049).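 Also: SAA protein level quantified by ELISA.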 As to conditions: primary human coronary artery smooth muscle cells; actives raise or lower the signal.

Experiment [18] can be described thus: BSK_CASM3C_SRB: Viability Assessment in the BioMAP Diversity Plus: CASM3C Assay (AID 2283050).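 Also: total protein by SRB staining as cytotoxicity measure in parallel cultures.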 The following applies: primary human coronary artery smooth muscle cells.
Read-out in experiment [19]: Thrombomodulin, THBD (gene 7056)
Put plainly: BSK_CASM3C_Thrombomodulin: BioMAP Diversity Plus: CASM3C Assay for Thrombomodulin Biomarker Activity (AID 2283051).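 Also: thrombomodulin protein level measured by ELISA 24 h after dosing.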 As to conditions: primary human coronary artery smooth muscle cells; actives raise or lower the signal.

Read-out in experiment [20]: Tissue Factor, F3 (gene 2152)
As to the kind of experiment: BSK_CASM3C_TissueFactor: BioMAP Diversity Plus: CASM3C Assay for Tissue Factor Biomarker Activity (AID 2283052).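 Also: cell surface tissue factor protein level read by ELISA.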 The following applies: primary human coronary artery smooth muscle cells; actives raise or lower the signal.

Take `CCCCCC(C=O)=Cc1ccccc1`: the AC50 in experiment [1] was 30.5 µM (active); in experiment [2] it was 30.6 µM (active); in experiment [8], 32 µM (active); in experiment [11] it was 31 µM (active); in experiment [12] it was 31.9 µM (active); in experiment [14] it was 27.5 µM (active). For the same compound, the AC50 is 30.1 µM (active) in experiment [15], 33.5 µM (active) in [18] and 20 µM (active) in [20]. Moreover, the outcome in [3], in [4], in experiment [5], in experiment [6], in experiment [7] and in [9] was inactive. Also, the result in [10], in experiment [13], in [16], in experiment [17] and in [19] was inactive.
Consider `COc1cc(Cl)c(OC)cc1N`, for which the outcome in [1], in experiment [2], in [3], in experiment [4], in [5] and in experiment [6] was inactive. Moreover, the result in experiment [7], in experiment [8], in experiment [9], in experiment [10], in experiment [11] and in [12] was inactive. In addition, the outcome in experiment [13], in experiment [14], in experiment [15], in experiment [16], in [17] and in experiment [18] was inactive. Also, the outcome in experiment [19] and in experiment [20] was inactive.
With `CCCCCCC(CO)CCCC` (centres undefined), the result in experiment [1], in experiment [2], in experiment [3], in experiment [5], in experiment [6] and in [7] was inactive. For the same compound, the outcome in [8], in experiment [9], in experiment [10], in [11], in [12] and in [13] was inactive. The outcome in experiment [14], in experiment [15], in [16], in experiment [17], in experiment [18] and in [19] was inactive. Also, the outcome in experiment [20] was inactive.
With `Clc1cc(Cl)c(-c2c(Cl)c(Cl)cc(Cl)c2Cl)cc1Cl`, the AC50 in experiment [1] is 8.56 µM (active); in experiment [2], 17.5 µM (active); in experiment [5] it was 10 µM (active); in experiment [7], 1.98 µM (active); in experiment [15], 0.023 µM (active). For the same compound, the outcome in experiment [3], in [4], in experiment [6], in [8], in experiment [9] and in [10] was inactive. In addition, the outcome in experiment [11], in experiment [12], in [13], in experiment [14], in [16] and in experiment [17] was inactive. Moreover, the outcome in experiment [18], in experiment [19] and in [20] was inactive.
Consider `CCCCCCCCCCCCCCCC(=O)OC/C=C(C)/C=C/C=C(C)/C=C/C1=C(C)CCCC1(C)C`, for which the outcome in experiment [1], in experiment [2], in [3], in experiment [4], in [5] and in experiment [6] was inactive. Besides, the outcome in [7], in experiment [8], in [9], in [10], in [11] and in [12] was inactive. The outcome in experiment [13], in experiment [14], in experiment [15], in experiment [16], in [17] and in [18] was inactive. For the same compound, the result in [19] and in experiment [20] was inactive.
With `CCCCN(CCCC)C(=O)N(CCCC)CCCC`, the AC50 in [1] was 23.7 µM (active); in experiment [2], 9.08 µM (active); in experiment [3], 20 µM (active); in experiment [4], 5.38 µM (active); in experiment [5], 9.25 µM (active); in experiment [6], 9.69 µM (active). Besides, the AC50 in experiment [7] is 7.37 µM (active); in experiment [8], 20 µM (active); in [9], 6.94 µM (active); in experiment [10], 20 µM (active); in experiment [11] it was 12.5 µM (active); in experiment [12] it was 17.4 µM (active). Besides, the AC50 was 20 µM (active) in [13]; 20 µM (active) in [14]; 10.4 µM (active) in experiment [15]; 20 µM (active) in experiment [16]; 10.8 µM (active) in experiment [17]; 13.9 µM (active) in experiment [18]. In addition, the AC50 in experiment [20] is 11.7 µM (active). For the same compound, in experiment [19], the outcome was inactive.
